Laboratory results published in PubChem BioAssay (EPA / NIEHS).
Results filed as inconclusive are left out. The source made the active and inactive calls. How the source made its calls, unless noted: active means hit-call score of the fitted dose curve at least 0.9, where 1 is the maximum; inactive means score below 0.9.

How the values were obtained:
[1] = BSK_3C_VCAM1: BioMAP Diversity Plus: 3C Assay for Vascular cell adhesion molecule 1 (VCAM1) Biomarker Activity (AID 2282999); settings: BioMAP 3C HUVEC, VCAM1 ELISA, cytokine-stimulated; actives raise or lower the signal
Method in brief: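 HUVEC primary cells, 24 h compound exposure; VCAM-1 by ELISA; gain/loss of signal fitted bidirectionally vs DMSO baseline.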

[2] = BSK_4H_Eotaxin3: BioMAP Diversity Plus: 4H Assay for Eotaxin 3 Biomarker Activity (AID 2283000); settings: primary human endothelial cells (HUVEC); actives raise or lower the signal
Method in brief: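 Readout is Eotaxin-3 (CCL26) level by ELISA in primary human umbilical vein endothelial cells harvested 24 h after chemical exposure; activity fitted in both directions against DMSO control.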

[3] = target: human Peroxisome Proliferator-activated Receptor delta (PPARd), PPARD (gene 5467) (UniProt Q03181); assay: ATG_PPARd_TRANS: Attagene TRANS-FACTORIAL HepG2 Assay for human Peroxisome Proliferator-activated Receptor delta (PPARd) (AID 2283002; active means hit-call score of the fitted dose curve at least 0.9, where 1 is the maximum)
Sequence of human Peroxisome Proliferator-activated Receptor delta (PPARd), PPARD (gene 5467) (Q03181 whole entry, looked up, the tested form may be a part): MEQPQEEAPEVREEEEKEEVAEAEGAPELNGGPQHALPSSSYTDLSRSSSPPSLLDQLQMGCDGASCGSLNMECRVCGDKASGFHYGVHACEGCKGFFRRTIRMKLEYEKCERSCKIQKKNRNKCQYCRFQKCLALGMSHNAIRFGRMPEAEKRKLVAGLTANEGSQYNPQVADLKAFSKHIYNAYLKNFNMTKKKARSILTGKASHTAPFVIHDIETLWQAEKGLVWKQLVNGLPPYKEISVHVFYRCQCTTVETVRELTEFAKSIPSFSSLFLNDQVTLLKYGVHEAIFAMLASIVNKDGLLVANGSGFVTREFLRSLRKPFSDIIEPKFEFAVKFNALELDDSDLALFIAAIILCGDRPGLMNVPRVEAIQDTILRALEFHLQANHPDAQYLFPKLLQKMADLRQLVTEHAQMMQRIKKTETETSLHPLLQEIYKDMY
Method in brief: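 HepG2 cells transiently transfected with GAL4-UAS multiplexed reporter units driven by exogenous chimeric NR-GAL4 proteins; 24 h compound exposure. Reporter mRNA measured by RT-PCR, 6-FAM primer extension, HpaI digestion and capillary electrophoresis; gain of signal fitted relative to DMSO.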

[4] = read-out: Intercellular Adhesion Molecule 1 (ICAM1), ICAM1 (gene 3383); assay: BSK_3C_ICAM1: BioMAP Diversity Plus: 3C Assay for Intercellular Adhesion Molecule 1 (ICAM1) Biomarker Activity (AID 2283003); settings: primary human endothelial cells (HUVEC); actives raise or lower the signal
Method in brief: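 Chemicals are dosed onto primary human umbilical vein endothelium (3C system). After 24 h, ICAM-1 is measured by ELISA, and responses are fitted bidirectionally relative to DMSO.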

[5] = target: Retinoic acid receptor alpha (Homo sapiens) (UniProt P10276); assay: ATG_RARa_TRANS: Attagene TRANS-FACTORIAL HepG2 Assay for human Retinoic Acid Receptor alpha (RARa) (AID 2283005; active means hit-call score of the fitted dose curve at least 0.9, where 1 is the maximum)
Sequence of Retinoic acid receptor alpha (Homo sapiens) (P10276 whole entry, looked up, the tested form may be a part): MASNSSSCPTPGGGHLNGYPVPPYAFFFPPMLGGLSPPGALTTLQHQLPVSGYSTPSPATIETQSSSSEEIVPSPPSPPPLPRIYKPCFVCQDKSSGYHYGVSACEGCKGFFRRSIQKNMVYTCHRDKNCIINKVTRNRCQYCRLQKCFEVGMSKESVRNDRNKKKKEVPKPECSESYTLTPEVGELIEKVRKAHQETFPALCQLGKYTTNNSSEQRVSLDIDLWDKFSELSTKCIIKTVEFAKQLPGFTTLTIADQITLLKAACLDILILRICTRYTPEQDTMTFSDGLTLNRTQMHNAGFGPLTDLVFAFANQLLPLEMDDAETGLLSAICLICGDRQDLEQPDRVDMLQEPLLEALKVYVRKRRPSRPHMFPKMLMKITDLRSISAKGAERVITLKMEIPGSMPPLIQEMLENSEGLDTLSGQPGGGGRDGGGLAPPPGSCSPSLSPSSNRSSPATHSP
Method in brief: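 HepG2 transiently transfected with multiplex GAL4-UAS reporter units including a human RARa–GAL4 chimera; 24 h compound exposure. Reporter mRNA quantified by RT-PCR, 6-FAM labeling and capillary electrophoresis; gain of signal versus DMSO.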

[6] = BSK_3C_Proliferation: Cell Proliferation Assessment in the BioMAP Diversity Plus: 3C Assay (AID 2283006); settings: primary human endothelial cells (HUVEC);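 on AC50: potency may reflect either rise or fall in cell number versus DMSO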
Method in brief: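 Cells (human umbilical vein endothelial, sub-confluent) receive test chemical; after 48 h they are fixed in 10% trichloroacetic acid, stained with 0.1% SRB and read at 560 nm. Activity is referenced to DMSO, fitting increases and decreases.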

[7] = target: Peroxisome proliferator-activated receptor gamma (Homo sapiens) (UniProt P37231); assay: ATG_PPARg_TRANS: Attagene TRANS-FACTORIAL HepG2 Assay for human Peroxisome Proliferator-activated Receptor-gamma (PPARg) (AID 2283007; active means hit-call score of the fitted dose curve at least 0.9, where 1 is the maximum)
Sequence of Peroxisome proliferator-activated receptor gamma (Homo sapiens) (P37231 whole entry, looked up, the tested form may be a part): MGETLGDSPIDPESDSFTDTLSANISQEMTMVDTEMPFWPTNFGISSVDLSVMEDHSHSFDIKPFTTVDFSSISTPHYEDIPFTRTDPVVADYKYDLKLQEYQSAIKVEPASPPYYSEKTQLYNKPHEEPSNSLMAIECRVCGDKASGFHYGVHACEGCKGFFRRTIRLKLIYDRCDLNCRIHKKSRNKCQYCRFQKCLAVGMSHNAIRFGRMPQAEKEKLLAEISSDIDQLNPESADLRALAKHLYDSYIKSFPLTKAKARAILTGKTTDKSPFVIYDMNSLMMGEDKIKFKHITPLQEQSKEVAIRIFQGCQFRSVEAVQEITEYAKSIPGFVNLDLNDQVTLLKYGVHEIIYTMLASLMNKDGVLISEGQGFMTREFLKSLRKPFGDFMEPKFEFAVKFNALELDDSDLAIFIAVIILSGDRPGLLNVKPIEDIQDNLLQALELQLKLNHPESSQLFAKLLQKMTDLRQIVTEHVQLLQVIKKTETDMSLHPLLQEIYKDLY
Method in brief: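 HepG2 cells transiently transfected with multiplexed GAL4-UAS reporter units and exogenous chimeric NR-Gal4 proteins; reporter mRNA quantified after 24 h compound exposure by RT-PCR, fluorescent labelling, HpaI digestion and capillary electrophoresis; gain-of-signal fitted versus DMSO baseline.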

[8] = target: Nuclear receptor subfamily 1 group I member 2 (Homo sapiens) (UniProt O75469); assay: ATG_PXR_TRANS: Attagene TRANS-FACTORIAL HepG2 Assay for human Pregnane X Receptor (PXR) (AID 2283008; active means hit-call score of the fitted dose curve at least 0.9, where 1 is the maximum)
Sequence of Nuclear receptor subfamily 1 group I member 2 (Homo sapiens) (O75469 whole entry, looked up, the tested form may be a part): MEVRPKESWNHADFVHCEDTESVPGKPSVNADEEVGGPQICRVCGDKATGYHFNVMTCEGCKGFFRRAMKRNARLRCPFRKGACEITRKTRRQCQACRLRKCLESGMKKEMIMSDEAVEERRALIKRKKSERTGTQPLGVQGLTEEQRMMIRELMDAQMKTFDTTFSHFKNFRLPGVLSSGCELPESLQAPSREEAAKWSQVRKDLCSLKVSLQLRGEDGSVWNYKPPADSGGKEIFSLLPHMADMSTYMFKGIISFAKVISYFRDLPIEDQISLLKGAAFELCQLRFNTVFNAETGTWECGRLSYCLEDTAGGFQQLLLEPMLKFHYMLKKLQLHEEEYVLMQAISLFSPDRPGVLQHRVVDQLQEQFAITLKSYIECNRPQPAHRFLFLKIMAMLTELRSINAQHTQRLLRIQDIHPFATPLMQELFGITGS
Method in brief: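 Transient HepG2 transfectants carrying multiplexed reporter transcription units; PXR activity read through a Gal4 chimera. 24 h exposure. RT-PCR/CE fluorescence; upward curve fit referenced to DMSO.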

[9] = target: human Retinoic Acid Receptor gamma (RARg), RARG (gene 5916) (UniProt P13631); assay: ATG_RARg_TRANS: Attagene TRANS-FACTORIAL HepG2 Assay for human Retinoic Acid Receptor gamma (RARg) (AID 2283009; active means hit-call score of the fitted dose curve at least 0.9, where 1 is the maximum)
Sequence of human Retinoic Acid Receptor gamma (RARg), RARG (gene 5916) (P13631 whole entry, looked up, the tested form may be a part): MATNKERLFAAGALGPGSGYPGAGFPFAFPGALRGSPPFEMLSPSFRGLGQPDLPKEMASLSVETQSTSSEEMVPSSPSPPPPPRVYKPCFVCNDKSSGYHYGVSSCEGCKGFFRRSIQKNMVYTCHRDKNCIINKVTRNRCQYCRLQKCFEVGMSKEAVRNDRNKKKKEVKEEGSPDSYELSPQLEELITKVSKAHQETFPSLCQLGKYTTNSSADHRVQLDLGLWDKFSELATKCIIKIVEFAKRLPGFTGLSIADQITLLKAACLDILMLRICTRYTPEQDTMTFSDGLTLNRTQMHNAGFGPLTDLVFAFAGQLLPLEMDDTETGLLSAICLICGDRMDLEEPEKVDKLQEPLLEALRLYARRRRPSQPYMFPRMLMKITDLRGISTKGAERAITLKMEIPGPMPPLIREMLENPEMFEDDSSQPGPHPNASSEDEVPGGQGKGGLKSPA
Method in brief: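 TRANS format measured activity of exogenous NR-GAL4 fusion (RARg) in transfected HepG2 liver cells after 24 h dosing. Induced reporter RNA was detected by RT-PCR/capillary electrophoresis fluorescence, analysed in the positive direction against DMSO.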

[10] = target: human RAR-related Orphan Receptor beta (RORb), RORB (gene 6096) (UniProt Q92753); assay: ATG_RORb_TRANS: Attagene TRANS-FACTORIAL HepG2 Assay for human RAR-related Orphan Receptor beta (RORb) (AID 2283010; active means hit-call score of the fitted dose curve at least 0.9, where 1 is the maximum)
Method in brief: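 Transfect HepG2 with multiple GAL4-UAS reporter transcription units; dose chemicals for 24 h; isolate RNA, reverse-transcribe and PCR-amplify reporter sequences; label, digest and resolve fragments by capillary electrophoresis; fit increases relative to DMSO.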

[11] = target: Retinoic acid receptor RXR-alpha (Homo sapiens) (UniProt P19793); assay: ATG_RXRa_TRANS: Attagene TRANS-FACTORIAL HepG2 Assay for human Retinoid X Receptor alpha (RXRa) (AID 2283012; active means hit-call score of the fitted dose curve at least 0.9, where 1 is the maximum)
Sequence of Retinoic acid receptor RXR-alpha (Homo sapiens) (P19793 whole entry, looked up, the tested form may be a part): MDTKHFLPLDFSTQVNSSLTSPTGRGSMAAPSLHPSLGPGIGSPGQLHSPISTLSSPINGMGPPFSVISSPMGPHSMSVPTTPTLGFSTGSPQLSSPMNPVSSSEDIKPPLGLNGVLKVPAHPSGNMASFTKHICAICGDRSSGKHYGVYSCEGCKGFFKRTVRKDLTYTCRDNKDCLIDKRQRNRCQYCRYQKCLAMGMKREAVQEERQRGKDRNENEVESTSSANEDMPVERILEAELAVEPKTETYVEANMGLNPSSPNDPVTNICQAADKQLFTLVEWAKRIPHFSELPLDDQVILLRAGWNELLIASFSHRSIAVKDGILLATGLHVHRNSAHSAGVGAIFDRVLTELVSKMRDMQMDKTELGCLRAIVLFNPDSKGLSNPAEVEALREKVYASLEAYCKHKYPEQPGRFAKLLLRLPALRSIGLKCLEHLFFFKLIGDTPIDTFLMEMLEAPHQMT
Method in brief: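 Measures exogenous chimeric NR-GAL4 activity in transfected HepG2 liver cells after 24 h of dosing. Induced reporter mRNA was detected by RT-PCR with capillary electrophoresis, and gain of signal was analysed against DMSO.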

[12] = target: human Thyroid Receptor alpha (THRa1), THRA (gene 7067) (UniProt P10827); assay: ATG_THRa1_TRANS: Attagene TRANS-FACTORIAL HepG2 Assay for human Thyroid Receptor alpha (THRa1) (AID 2283014; active means hit-call score of the fitted dose curve at least 0.9, where 1 is the maximum)
Sequence of human Thyroid Receptor alpha (THRa1), THRA (gene 7067) (P10827 whole entry, looked up, the tested form may be a part): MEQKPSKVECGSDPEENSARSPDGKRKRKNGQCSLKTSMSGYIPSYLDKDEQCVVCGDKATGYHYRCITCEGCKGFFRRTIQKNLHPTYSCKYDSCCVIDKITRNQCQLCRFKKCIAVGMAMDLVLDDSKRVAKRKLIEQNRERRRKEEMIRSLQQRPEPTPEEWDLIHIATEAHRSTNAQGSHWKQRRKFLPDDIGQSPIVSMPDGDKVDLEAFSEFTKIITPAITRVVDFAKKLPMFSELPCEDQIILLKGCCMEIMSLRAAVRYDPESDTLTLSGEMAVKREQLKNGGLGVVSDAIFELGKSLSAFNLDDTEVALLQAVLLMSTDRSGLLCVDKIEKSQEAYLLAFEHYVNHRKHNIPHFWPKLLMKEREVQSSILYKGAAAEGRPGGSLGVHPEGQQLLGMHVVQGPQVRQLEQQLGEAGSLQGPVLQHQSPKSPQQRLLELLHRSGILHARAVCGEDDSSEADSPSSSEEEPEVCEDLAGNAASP
Method in brief: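 Transient HepG2 transfection, NR-Gal4 chimera driving GAL4-UAS reporters; 24 h compound exposure; total RNA, oligo(dT) RT, PCR, fluorescent primer extension, capillary electrophoresis. Upward direction vs DMSO control.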

[13] = read-out: E-selectin (Homo sapiens) (UniProt P16581); assay: BSK_3C_Eselectin: BioMAP Diversity Plus: 3C Assay for Eselectin Biomarker Activity (AID 2283015); settings: primary human endothelial cells (HUVEC); actives raise or lower the signal
Method in brief: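 HUVEC, 3C stimulation; compound exposure 24 h; E-selectin by ELISA; gain- or loss-of-signal fitted bidirectionally vs DMSO baseline.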

[14] = read-out: Interleukin-1 alpha (IL1a), IL1A (gene 3552); assay: BSK_BE3C_IL1a: BioMAP Diversity Plus: BE3C Assay for Interleukin-1 alpha (IL1a) Biomarker Activity (AID 2283016); settings: primary human bronchial epithelial cells; actives raise or lower the signal
Method in brief: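 Signal from IL-1a ELISA, taken 24 h after chemical dosing of human bronchial epithelial cells, is compared with DMSO as baseline using bidirectional curve fitting.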

[15] = read-out: Monocyte Chemoattractant Protein-1 (MCP1), CCL2 (gene 6347); assay: BSK_3C_MCP1: BioMAP Diversity Plus: 3C Assay for Monocyte Chemoattractant Protein-1 (MCP1) Biomarker Activity (AID 2283017); settings: primary human endothelial cells (HUVEC); actives raise or lower the signal
Method in brief: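 HUVEC, 3C system; 24 h chemical exposure; MCP-1 by ELISA; bidirectional curve fit vs DMSO baseline.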

[16] = read-out: Monocyte Chemoattractant Protein-1 (MCP1), CCL2 (gene 6347); assay: BSK_4H_MCP1: BioMAP Diversity Plus: 4H Assay for Monocyte Chemoattractant Protein-1 (MCP1) Biomarker Activity (AID 2283018); settings: primary human endothelial cells (HUVEC); actives raise or lower the signal
Method in brief: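 Endothelial cells from umbilical vein were treated with test chemical, then after 24 h MCP-1 levels were quantified by ELISA; endpoint values came from bidirectional fitting with DMSO as baseline of activity.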

[17] = target: human Retinoic Acid Receptor beta (RARb), RARB (gene 5915) (UniProt P10826); assay: ATG_RARb_TRANS: Attagene TRANS-FACTORIAL HepG2 Assay for human Retinoic Acid Receptor beta (AID 2283004; active means hit-call score of the fitted dose curve at least 0.9, where 1 is the maximum)
Sequence of human Retinoic Acid Receptor beta (RARb), RARB (gene 5915) (P10826 whole entry, looked up, the tested form may be a part): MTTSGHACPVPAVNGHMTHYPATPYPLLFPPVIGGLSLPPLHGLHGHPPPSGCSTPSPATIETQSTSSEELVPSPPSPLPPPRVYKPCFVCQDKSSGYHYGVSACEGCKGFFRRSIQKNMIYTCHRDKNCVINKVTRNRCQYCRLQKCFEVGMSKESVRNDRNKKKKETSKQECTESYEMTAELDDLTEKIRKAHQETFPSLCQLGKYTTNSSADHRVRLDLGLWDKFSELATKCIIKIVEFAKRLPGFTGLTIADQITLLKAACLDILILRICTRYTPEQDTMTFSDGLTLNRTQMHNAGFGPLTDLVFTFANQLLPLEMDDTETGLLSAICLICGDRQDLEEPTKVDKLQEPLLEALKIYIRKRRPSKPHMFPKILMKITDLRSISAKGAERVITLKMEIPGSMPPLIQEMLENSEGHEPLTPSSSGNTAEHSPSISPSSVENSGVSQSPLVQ
Method in brief: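 Readout is reporter mRNA induction: RNA reverse-transcribed, PCR-amplified, FAM-labelled, HpaI-cut and resolved by capillary electrophoresis. Transiently transfected HepG2 cells carrying exogenous NR–Gal4 chimeras were dosed for 24 h; activity fitted upward relative to DMSO.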

[18] = target: human RAR-related Orphan Receptor gamma (RORg), RORC (gene 6097) (UniProt P51449); assay: ATG_RORg_TRANS: Attagene TRANS-FACTORIAL HepG2 Assay for human RAR-related Orphan Receptor gamma (RORg) (AID 2283011; active means hit-call score of the fitted dose curve at least 0.9, where 1 is the maximum)
Sequence of human RAR-related Orphan Receptor gamma (RORg), RORC (gene 6097) (P51449 whole entry, looked up, the tested form may be a part): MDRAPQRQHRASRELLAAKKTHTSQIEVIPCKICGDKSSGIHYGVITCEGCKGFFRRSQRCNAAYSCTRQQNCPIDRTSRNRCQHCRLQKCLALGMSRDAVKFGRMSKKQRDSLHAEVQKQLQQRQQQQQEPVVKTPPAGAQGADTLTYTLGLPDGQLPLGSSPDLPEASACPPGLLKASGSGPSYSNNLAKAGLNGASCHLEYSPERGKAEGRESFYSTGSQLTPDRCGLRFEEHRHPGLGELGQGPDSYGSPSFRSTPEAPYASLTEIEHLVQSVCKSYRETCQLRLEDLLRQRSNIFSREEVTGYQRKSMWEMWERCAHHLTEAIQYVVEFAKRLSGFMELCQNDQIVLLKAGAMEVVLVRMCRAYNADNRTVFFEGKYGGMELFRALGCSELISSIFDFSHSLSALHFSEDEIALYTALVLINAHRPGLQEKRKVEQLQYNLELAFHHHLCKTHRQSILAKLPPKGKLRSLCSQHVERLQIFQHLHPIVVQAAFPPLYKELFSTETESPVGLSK
Method in brief: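 Transient MRTU transfection of HepG2 (TRANS format, exogenous NR-Gal4 chimera). 24 h dosing. Total RNA → oligo(dT) RT → PCR → 6-FAM labelling → HpaI cut → CE. Gain vs DMSO.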

[19] = target: human Retinoid X Receptor beta (RXRb), RXRB (gene 6257) (UniProt P28702); assay: ATG_RXRb_TRANS: Attagene TRANS-FACTORIAL HepG2 Assay for human Retinoid X Receptor beta (RXRb) (AID 2283013; active means hit-call score of the fitted dose curve at least 0.9, where 1 is the maximum)
Method in brief: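 Chimeric receptor-Gal4 activity was assessed in transiently transfected human HepG2 cells after 24 h exposure. Transcripts from GAL4-UAS reporters were quantified by fluorescent RT-PCR and capillary electrophoresis, with DMSO as negative control and baseline.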

[20] = target: human Peroxisome Proliferator-activated Receptor alpha (PPARa), PPARA (gene 5465) (UniProt Q07869); assay: ATG_PPARa_TRANS: Attagene TRANS-FACTORIAL HepG2 Assay for human Peroxisome Proliferator-activated Receptor alpha (PPARa) (AID 2283001; active means hit-call score of the fitted dose curve at least 0.9, where 1 is the maximum)
Method in brief: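 HepG2, transient MRTU transfection, 24 h treatment. RT-PCR → FAM labelling → capillary electrophoresis. Fit vs DMSO, positive direction.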

Measured: AC50

Sequence of E-selectin (Homo sapiens) (P16581 whole entry, looked up): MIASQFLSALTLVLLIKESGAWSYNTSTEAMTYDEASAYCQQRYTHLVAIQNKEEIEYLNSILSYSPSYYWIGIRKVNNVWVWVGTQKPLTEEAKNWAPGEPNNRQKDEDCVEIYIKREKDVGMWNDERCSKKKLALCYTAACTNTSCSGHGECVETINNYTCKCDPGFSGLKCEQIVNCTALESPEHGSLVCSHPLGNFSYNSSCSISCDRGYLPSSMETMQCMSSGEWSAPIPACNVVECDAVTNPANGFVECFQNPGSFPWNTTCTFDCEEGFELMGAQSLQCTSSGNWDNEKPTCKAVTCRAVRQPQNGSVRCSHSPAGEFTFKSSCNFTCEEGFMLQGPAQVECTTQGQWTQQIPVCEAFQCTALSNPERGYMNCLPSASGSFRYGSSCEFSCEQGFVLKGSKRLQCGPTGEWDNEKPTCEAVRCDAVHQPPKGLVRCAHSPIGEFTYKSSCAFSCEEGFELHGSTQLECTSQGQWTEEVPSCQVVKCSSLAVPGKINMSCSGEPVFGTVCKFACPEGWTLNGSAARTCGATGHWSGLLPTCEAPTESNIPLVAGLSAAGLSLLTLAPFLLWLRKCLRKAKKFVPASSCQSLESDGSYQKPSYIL

CCOP(=S)(Oc1cnc(C(C)(C)C)nc1)OC(C)C (stereo unspecified)
inactive: [3] | [4] | [5] | [7] | [8] | [9] | [10] | [11] | [12] | [14]
active: [1] 36.8 µM | [2] 31.9 µM | [6] 33.3 µM | [13] 31.2 µM | [15] 38 µM | [16] 33.4 µM

CNc1cnn(-c2cccc(C(F)(F)F)c2)c(=O)c1Cl
inactive: [1] | [2] | [3] | [4] | [17] | [5] | [6] | [7] | [8] | [9] | [18] | [12] | [13] | [14] | [15] | [16]

CC(C)N(C(=O)SCC(Cl)=C(Cl)Cl)C(C)C
inactive: [3] | [17] | [5] | [8] | [9] | [11] | [19] | [12] | [14]
active: [1] 35.5 µM | [2] 32 µM | [4] 30.9 µM | [6] 34.7 µM | [13] 30.7 µM | [15] 31.1 µM | [16] 32.2 µM

CCCCOC(=O)[C@@H](C)Oc1ccc(Oc2ccc(C#N)cc2F)cc1
inactive: [1] | [2] | [3] | [4] | [6] | [7] | [8] | [10] | [18] | [11] | [12] | [13] | [14] | [15] | [16]

C=C(C)[C@H]1Cc2c(ccc3c2O[C@@H]2COc4cc(OC)c(OC)cc4[C@@H]2C3=O)O1
inactive: [20] | [3] | [4] | [17] | [5] | [7] | [8] | [9] | [18] | [14]
active: [1] 20 µM | [2] 20 µM | [6] 1.36 µM | [12] 0.24 µM | [13] 20 µM | [15] 34.8 µM | [16] 29.3 µM

CCNc1nc(Cl)nc(NC(C)(C)C#N)n1
inactive: [1] | [2] | [3] | [4] | [6] | [7] | [18] | [11] | [13] | [14] | [15] | [16]

C[N+]1(C)CCCCC1
inactive: [1] | [2] | [4] | [17] | [5] | [6] | [7] | [8] | [9] | [18] | [11] | [12] | [13] | [14] | [15] | [16]

CN(C)C(=O)Nc1cccc(C(F)(F)F)c1
inactive: [1] | [2] | [4] | [17] | [5] | [6] | [7] | [8] | [11] | [13] | [14] | [15] | [16]
